Source: PubChem BioAssay
Sampled rows, rich in hits. Any-hit rate of the full collection: about 2.2%.
luminol inh ctr – quenches luminol chemiluminescence in Nox1 counter-screen | AID 1823 | inhibition, % at 6.7 µM | 0.4% of 16,000 active | HRP/luminol/H2O2 chemiluminescence counterscreen; further: reference of the scale not given here
Nox1 inhibitor – blocks human NADPH oxidase 1 activity; 0.81% of 16,000 active; HT29 cells, luminol chemiluminescence ROS; inhibition, % at 6.7 µM
PME-1 Maybr inh – PME-1 (human) inhibition, Maybridge primary screen | 0.5% of 16,000 active | AID 2291 | inhibition, % at 9 µM | recombinant PME-1, FP-Rh probe fluorescence polarization; in the data active means inhibition above about 30%
Target sequence (Q9Y570 whole entry, looked up): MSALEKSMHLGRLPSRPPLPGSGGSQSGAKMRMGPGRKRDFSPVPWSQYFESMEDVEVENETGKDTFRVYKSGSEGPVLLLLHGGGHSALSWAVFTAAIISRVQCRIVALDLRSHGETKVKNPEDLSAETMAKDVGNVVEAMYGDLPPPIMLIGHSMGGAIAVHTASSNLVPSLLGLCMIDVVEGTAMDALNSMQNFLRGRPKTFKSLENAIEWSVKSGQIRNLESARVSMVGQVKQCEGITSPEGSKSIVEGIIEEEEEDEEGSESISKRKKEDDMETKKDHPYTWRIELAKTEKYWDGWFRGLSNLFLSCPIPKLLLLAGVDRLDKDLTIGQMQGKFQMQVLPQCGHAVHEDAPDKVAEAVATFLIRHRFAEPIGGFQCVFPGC
OPRK1 antag MB – antagonists of human kappa opioid receptor OPRK1, Maybridge library. AID 652031. inhibition, % at 9 µM. P41145. 0.4% of 16,000 active. OPRK1 cells, antagonist mode, fluorescence readout; in the data active means inhibition above about 50%
Starred values were filed as active, the others as inactive. Unless noted, no stated cut-off is given here; in the data, active means inhibition above about 75%; inactive means the rest.

SMILES | luminol inh ctr | Nox1 inhibitor | PME-1 Maybr inh | OPRK1 antag MB
COc1ccc(-c2nc(-c3cccc([N+](=O)[O-])c3)cs2)cc1 | 2 | 0 | -3 | -14
CS(=O)(=O)NNC(=O)Cn1nnc(-c2ccccc2C(F)(F)F)n1 | 2 | -31 | 1 | -9
CNC(=S)N(C)NC(=S)Nc1ccc(OC)c(OC)c1 | 31 | 84* | 0 | 6
O=[N+]([O-])c1cccc(Cl)c1Oc1ccc(S(=O)(=O)N2CCOCC2)cc1 | -2 | 0 | 33* | 1
COc1cccc(C2Nc3ccccc3C(=O)N2NS(=O)(=O)c2ccc(C)cc2)c1O (centres undefined) | 99* | 30 | 8 | 7
Cc1ccc(S(=O)(=O)NC(=O)NCC2CCN(S(=O)(=O)c3ccccc3)CC2)cc1 | -1 | -57 | 3 | 2
